Assay results: PubChem BioAssay AID1159580 (chemical genetic matrix, 2015)
Values joined by “and” are separate entries in the source; they are usually repeats but may differ in a detail not shown here. Identical values can stand only once. Hit rate of the full screen: of about 5,500 compounds, about 2,000 (36%) were called active. Inconclusive results (about 18%) are left out. No stated cut-off is given here; in the data, active means normalized growth mostly below about 0.91 (no sharp cut-off); inconclusive means no clear call, values can overlap the other calls; inactive means mostly above about 0.92. This is one part of the list.

Assay: chemical genetic growth profiling, strain panel (AID 1159580);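 further: tested at 20 µM; growth read once vehicle control cultures reached saturation at 30 °C; 1 = growth at the plate median or of vehicle wells; lower values mean less growth of the strain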
Settings: S. cerevisiae deletion strains, growth OD

Measured: normalized growth

COc1cc(OC)c2c(c1Cl)OC1(C2=O)C(O)=CC(=O)CC1C (stereo unspecified)
inactive: locus YAL021C, strain ccr4, hits give low values 1.02 | locus YAL026C, strain drs2, hits give low values 1.01 | locus YAL030W, strain snc1, hits give low values 1.01 | locus YBL061C, strain skt5, hits give low values 1.01 | locus YBR009C, strain hhf1, hits give low values 1.01 | locus YBR021W, strain FUR4, hits give low values 1.04 | locus YBR023C, strain chs3, hits give low values 1.01 | locus YBR171W, strain sec66, hits give low values 1.03 | locus YBR229C, strain ROT2, hits give low values 1.02 | locus YBR231C, strain swc5, hits give low values 1.01 | locus YBR279W, strain paf1, hits give low values 1.01 | locus YCL011C, strain gbp2, hits give low values 1.02 | locus YCL016C, strain dcc1, hits give low values 1.01 | locus YCL029C, strain bik1, hits give low values 1.01 | locus YCL061C, strain MRC1, hits give low values 1.01 | locus YCL069W, strain vba3, hits give low values 1.01 | locus YCR088W, strain abp1, hits give low values 1.01 | locus YDL005C, strain med2, hits give low values 1.01 | locus YDL035C, strain GPR1, hits give low values 1.04 | locus YDL040C, strain nat1, hits give low values 1.01 | locus YDL074C, strain BRE1, hits give low values 1.07 | locus YDL101C, strain DUN1, hits give low values 1.03 | locus YDL134C, strain PPH21, hits give low values 1.01 | locus YDL185W, strain tfp1, hits give low values 0.981 | locus YDL192W, strain arf1, hits give low values 1.02 | locus YDR001C, strain nth1, hits give low values 1.01 | locus YDR069C, strain doa4, hits give low values 1.01 | locus YDR101C, strain arx1, hits give low values 1.02 | locus YDR137W, strain rgp1, hits give low values 1.02 | locus YDR159W, strain sac3, hits give low values 1.02 | locus YDR162C, strain NBP2, hits give low values 1.05 | locus YDR195W, strain ref2 1.03 | locus YDR297W, strain sur2, hits give low values 1.01 | locus YDR318W, strain mcm21, hits give low values 1 | locus YDR334W, strain swr1, hits give low values 1.01 | locus YDR335W, strain msn5, hits give low values 1.02 | locus YDR388W, hits give low values 1.01 | locus YDR392W, strain spt3, hits give low values 1.01 | locus YDR502C, strain sam2, hits give low values 0.986 | locus YEL003W, strain gim4, hits give low values 1.01 | locus YEL037C, strain rad23, hits give low values 1 | locus YEL061C, strain CIN8 (second series), hits give low values 1.01 | locus YER015W, strain faa2, hits give low values 1.01 | locus YER016W, strain bim1, hits give low values 1.02 | locus YER110C, hits give low values 0.977 | locus YER111C, strain swi4, hits give low values 1.01 | locus YER155C, strain BEM2 (second series), hits give low values 1.03 | locus YER155C, strain BEM2, hits give low values 1.02 | locus YER167W, strain BCK2, hits give low values 1.02 | locus YFR010W, strain ubp6, hits give low values 1.01 | locus YGL078C, strain dbp3, hits give low values 0.978 | locus YGL086W, strain mad1, hits give low values 1.01 | locus YGL167C, strain pmr1, hits give low values 1.02 | locus YGL173C, strain kem1, hits give low values 1.01 | locus YGL227W, strain vid30, hits give low values 1.01 | locus YGL240W, strain doc1, hits give low values 1 | locus YGL248W, strain PDE1, hits give low values 1.02 | locus YGL253W, strain hxk2, hits give low values 1.01 | locus YGR135W, strain pre9, hits give low values 0.983 | locus YGR252W, strain gcn5, hits give low values 0.915 | locus YHR013C, strain ard1, hits give low values 1.03 | locus YHR027C, strain rpn1, hits give low values 1.01 | locus YHR030C, strain SLT2, hits give low values 1.02 and 0.99 | locus YHR079C, strain IRE1 (second series), hits give low values 0.979 | locus YHR079C, strain IRE1, hits give low values 0.997 | locus YHR094C, strain hxt1, hits give low values 0.983 | locus YHR129C, strain ARP1, hits give low values 1.02 | locus YHR142W, strain chs7, hits give low values 1.02 | locus YHR200W, strain rpn10, hits give low values 0.999 | locus YIL066C, strain RNR3, hits give low values 1.07 | locus YIL073C, strain SPO22, hits give low values 1 | locus YIL125W, strain kgd1, hits give low values 0.99 | locus YIR030C, strain dcg1, hits give low values 1.01 | locus YJL092W, strain hpr5, hits give low values 1.01 | locus YJL095W, strain BCK1 (second series), hits give low values 1 | locus YJL095W, strain BCK1, hits give low values 1.04 and 0.978 | locus YJL115W, strain asf1, hits give low values 1 | locus YJL129C, strain trk1, hits give low values 1.02 | locus YJL134W, strain LCB3, hits give low values 1.02 | locus YJL154C, strain vps35, hits give low values 1.02 | locus YJL164C, strain tpk1, hits give low values 1.01 | locus YJL166W, strain qcr8, hits give low values 1.01 | locus YJL168C, strain set2, hits give low values 0.977 | locus YJL187C, strain SWE1 (second series), hits give low values 1.03 | locus YJL187C, strain SWE1, hits give low values 1.01 | locus YJR066W, strain TOR1, hits give low values 0.9
